This passage reports growth results from PubChem BioAssay (NCI).

Where “and” joins values, the source holds several entries; their conditions need not be identical. Equal values may be shown once. The panel holds about 83,000 compounds, 20% with a hit somewhere; the sample as a whole holds those more often.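 Growth was measured after 48 h exposure to one concentration of compound in 96-well plates. Values under 10 count as active.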 Calls of active or inactive are those of the source.

In this test the test system is TK-10 renal. Nature of the test: NCI-60 one-dose screen, 48 h (100 = growth as untreated, 0 = no growth, -100 = all killed). The settings on record: 10 µM unless noted. As to the method:
Growth inhibition of the TK-10 human tumor cell line is measured as a screen for anti-cancer activity. Cells are grown in 96 well plates and exposed to the test compound for 48 hours. Compounds are tested at a single concentration, which is 10^-5 M for most compounds. The reported endpoint is percent growth (GI% or GIPRCNT), where numbers from 0 - 100% represent growth inhibition, and numbers from -100% - 0 represent cell death. For example, a value of 40 represents 60% growth inhibition. A value of 0 means no net growth occurred over the course of the experiment. A value of -40 indicates 40% of cells at the beginning of the experiment died by the end of the experiment. A value of -100 means all cells are dead at the end of the experiment.
NCI-60 Human Tumor Cell Lines Screen was performed using the standard one-dose NCI protocol, which is described in more detail at https://dtp.cancer.gov/discovery_development/nci-60/default.htm.
Compounds with GIPRCNT values below 10 were considered active. Activity score was based on GIPRCNT using the following formula: […]
Score is 0 for GIPRCNT values of 100 or above, 50 for GIPRCNT values of 0, and 100 for GIPRCNT values of -100.
Consider `CC(=O)NC(CS/N=N/c1nc[nH]c1C(N)=O)C(=O)O` (stereo not given), for which the growth is 7.53% [100 µM] (active) and 4.2% [100 µM] (active).
The value for `COc1ccc(-c2nc3sccn3c2/C=C/C(=O)c2cc(OC)c(OC)c(OC)c2)cc1OC` was 82.6% (inactive); that for `COc1cc(-c2nc(Nc3nc4ccccc4[nH]3)nc(N)c2C#N)cc(OC)c1OC` was 80.6% (inactive).
To `CN1CCc2cccc3c2C1Cc1ccc(O)c(O)c1-3` (stereo not given) belongs 129% (inactive); to `CC#CC#C/C=C1/C=CC2(CCCCO2)O1` (stereo not given), 112% [100 µM] (inactive) and -41.5% [100 µM] (active); to `O=C(CCc1nnc2sc(-c3ccccc3)nn12)c1nc2ccccc2[nH]1`, 108% (inactive).
For `Cn1c2c(cc(S(=O)(=O)c3ccccc3)c1=O)CCc1c-2cnn1-c1cccc(Cl)c1`, the growth is 86.5% (inactive).
Consider `Cc1ccc(S(=O)(=O)N2C/C(=C\c3cc(F)cc(F)c3)C(=O)/C(=C/c3cc(F)cc(F)c3)C2)cc1`, for which the growth was 8.08% (active).
To `COc1cc(/C=C2\C(=O)Nc3ccccc32)cc(OC)c1O` belongs 88.5% (inactive); to `COc1ccc(/C=N/NC(=O)c2cnn3c2NC(c2ccccc2)C3)cc1OC1CCCC1` (stereo not given), 109% (inactive); to `Cc1cc(Cl)c2c(Cl)ccc(Cl)c2n1`, 112% (inactive).
To `O=C(COc1cccc(/C=C2\COc3ccccc3C2=O)c1)c1ccccc1` belongs 92.2% (inactive); to `O=C1C(N2CCOCC2)=Cc2cccc3cccc1c23`, 98% (inactive).
To `Cc1nc(NN)c([N+](=O)[O-])c(NN)n1` belongs 118% (inactive); to `O=[N+]([O-])c1cccc(-c2ncnc(-c3cccc([N+](=O)[O-])c3)n2)c1`, 38.8% [100 µM] (inactive) and -100% [100 µM] (active).
Regarding `COc1ccc(C2CC(c3cc(OC)c(OC)c(OC)c3)=NN2c2ccc(S(N)(=O)=O)cc2)cc1` (stereo not given), the growth was 66.4% (inactive).
To `FC(F)(F)c1cc(CNc2nc(Cl)ncc2Br)cc(C(F)(F)F)c1` belongs 94% (inactive).
The value for `O=C1/C(=C/c2ccc([N+](=O)[O-])cc2)Oc2ccc(O)cc21` was 17.8% (inactive); that for `CC(=O)OCC1=C(C)C[C@H]([C@@H](COC(C)=O)C2CCC3C4C[C@H]5O[C@]56CC=CC(=O)[C@]6(C)C4CC[C@@]32C)OC1=O` (stereo not given in full) was -97.1% [50 µM] (active) and -100% [50 µM] (active); that for `CCN(CC)c1ccc2c(c1)OS(=O)(=O)N=C2` was 101% (inactive).
`O=C1NC(=S)S/C1=C\c1cccc([N+](=O)[O-])c1`: the growth is 107% (inactive).
To `FC(F)(F)c1ccc2c(c1)n1cnnc1c1nncn21` belongs 100% (inactive).
The value for `Cc1sccc1C(=S)Nc1ccc(Cl)c(/C=N/OC(C)(C)C)c1` was -91.4% [100 µM] (active) and -90.7% [100 µM] (active).
Consider `CC1(C)N=C(N)N=C(N)N1c1cccc(OCCOc2cccc([N+](=O)[O-])c2)c1`, for which the growth was 71.8% (inactive).
To `COc1ccc(/C=C2\Oc3cc(C)c(Cl)cc3C2=O)cc1OC` belongs 112% (inactive); to `CC(=O)N(CC(O)CO)c1c(I)c(C(=O)NCCO)c(I)c(C(=O)NCC(O)CO)c1I` (stereo not given), 114% (inactive).
In the case of `CCCC1=NNC(=O)C1`, the growth was 97.2% (inactive).
The value for `Cc1nc2cc(Nc3nc(N4CCOCC4)nc(N4CCN(C)CC4)n3)ccc2n1Cc1ccccc1` was 106% (inactive).
On to `COc1cc(/C=C/C(=O)C(=Cc2ccc(F)c(F)c2)C(=O)/C=C/c2ccc(O)c(OC)c2)ccc1O`, for which the growth was 35.5% (inactive).
For the compound `FCOC(C(F)(F)F)C(F)(F)F`, the growth is 91.1% (inactive).
To `COc1ccc(Sc2ccc3[nH]c(=O)nc(N)c3c2)cc1` belongs 105% (inactive); to `Cn1c2c(cc(S(=O)(=O)c3ccccc3)c1=O)CCc1c-2cnn1-c1ccccc1Cl`, 122% (inactive); to `Cc1nn(CC(=O)O)c2c1C(=O)CC(C)(C)C2`, 89.9% (inactive).
To `NC(=S)N/N=C1\c2ccccc2-c2c(F)c(F)c(F)c(F)c21` belongs 116% (inactive).
For `Brc1ccc(SCN(CSc2ccc(Br)cc2)Cc2ccccc2)cc1`, the growth was 113% (inactive).
To `C(=C\c1ccccc1)/CN1CCN(C(c2ccccc2)c2ccccc2)CC1` belongs 110% (inactive); to `O=c1cc(-c2ccc(O)cc2)oc2cc(O[C@@H]3O[C@H](CO)[C@@H](O)[C@H](O)[C@H]3O)cc(O)c12`, 46.1% [100 µM] (inactive) and 4% [100 µM] (active); to `CCCCOC(=O)C1CC[C@H]2[C@@H]3CCc4cc(OC(=O)c5cccc6c(=O)c7ccccc7[nH]c56)ccc4[C@H]3CC[C@]12C` (stereo not given in full), -100% [50 µM] (active).
The value for `Oc1cccc(Nc2nc(-c3ccccn3)cs2)c1` was 111% (inactive).
To `COc1ccccc1CNCCCCCCCCCCCCN1C(=O)c2ccc3c4c(ccc(c24)C1=O)C(=O)N(CCCCCCCCCCCCNCc1ccccc1OC)C3=O` belongs -46.7% (active).
